Active and inactive are the calls of the source. Rule for the calls: active = hit-call score of the fitted dose curve at least 0.9, where 1 is the maximum; inactive = score below 0.9.
Assay: CCTE_Shafer_MEA_acute_synchrony_index: CCTE's Neural Acute Assay for Synchrony, Shafer Lab (AID 2284027);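 note: fitted for loss of signal so actives lower synchrony relative to DMSO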
Method: CCTE_Shafer_MEA_acute assay is conducted using Axion Biosystems 48 well microelectrode array (MEA) plates and Maestro recording system. Each well of the MEA plate contains a grid of 16 microelectrodes embedded in the culture surface. Electrically active cells, such as neurons, can be cultured over the electrodes, and electrical activity in these cells can be recorded extracellularly. The spontaneous firing of neurons is captured from each electrode on a microsecond timescale providing both temporally and spatially precise data. […] The CCTE_Shafer_MEA_acute assay uses primary cultures of rat cortical neurons. As these cultures mature over time, neural networks develop functional activity and form cohesive networks in which electrical activity can be highly coordinated. Baseline 40-minute recordings are made on days post-plating 13 or 15, followed by a secondary 40-minute recording after chemical exposure.CCTE_Shafer_MEA_acute_synchrony_index is a component of the CCTE_Shafer_MEA_acute assay. It measures the synchrony of the neural network as a unitless measure between 0 (low synchrony) to 1 (high synchrony) during a recording in a microelectrode array (MEA) using Axion Biosystems Maestro 768 channel amplifier with the AxIS adaptive spike detector. The recordings before and after chemical treatment are used to calculate a percent change in the synchrony index in each well.Data from the assay component CCTE_Shafer_MEA_acute_synchrony_index was analyzed into 1 assay endpoint. This assay endpoint, CCTE_Shafer_MEA_acute_synchrony_index, was analyzed in the negative analysis fitting direction relative to DMSO as the negative control and baseline of activity. Using a type of functional reporter, gain or loss-of-signal activity can be used to understand electrical activity.
Spontaneous activity in the cortical cultures was recorded using an Axion Biosystems Maestro 768 channel amplifier and Axion Integrated Studios (AxIS) v1.8 (or later) software. The amplifier recorded from all channels simultaneously (gain = 1200 x; sampling rate = 12.5 kHz/channel): raw signals were filtered with a Butterworth band-pass filter (300-5000 Hz), which filters out slower local field potentials leaving only fast potentials, i.e., "spikes", arising from extracellular currents associated with action potentials (Pine 2006; Wheeler and Nam 2011). On-line spike detection of filtered signals was conducted with the AxIS adaptive spike detector, using a threshold of 8x the root mean squared (rms) noise on each channel. Any electrodes with rms noise levels greater than 5 uV were grounded (e.g., no data were recorded). Once grounded, an electrode was grounded for the duration of the experiment. All recordings were conducted at 37 C. Wells were deemed usable if on the day of the exposure >/= 10 electrodes were active (defined as >/= 5 spikes/min). On DIV 13 or 15, a minimum of three wells from one cortical culture preparation were treated with each compound (0.03-40 uM). Prior to recording baseline activity, each mwMEA plate was placed in the Maestro at 37 C and allowed to sit for 20 min while firing rates stabilized. Baseline activity (40 min) was recorded before the addition of each compound. An additional 40 min of spontaneous activity was recorded in the presence of each compound. Changes in network parameters relative to baseline were assessed following compound treatment.

Row | SMILES | AC50 | outcome
1 | CN(C)Cc1cc(C(C)(C)C)c(O)c(C(C)(C)C)c1 | 22.8 µM (active) | 
2 | Cc1c(C(N)=O)cc([N+](=O)[O-])cc1[N+](=O)[O-] |  | inactive
3 | C1CN(CCOCCN2CCOCC2)CCO1 |  | inactive
4 | CC(C)C1OCCN1CCOC(=O)NCCCCCCNC(=O)OCCN1CCOC1C(C)C (stereo unspecified) |  | inactive
5 | COc1ccc(C(=O)c2ccccc2O)c(O)c1 |  | inactive
6 | COc1cc(CNC(=O)CCCC/C=C/C(C)C)ccc1O | 5.59 µM (active) | 
7 | CCC[Si](OC(C)=O)(OC(C)=O)OC(C)=O |  | inactive
8 | O=[N+]([O-])c1cc(S(=O)(=O)Nc2ccccc2)ccc1Nc1ccccc1 | 23.8 µM (active) | 
9 | CC[N+](CC)(CC(=O)Nc1c(C)cccc1C)Cc1ccccc1 (tested in a mixture with another compound) |  | inactive
10 | CC1(C)S[C@@H]2[C@H](NC(=O)[C@H](N)c3ccc(O)cc3)C(=O)N2[C@H]1C(=O)O |  | inactive
11 | NC(N)=Nc1nc(CSCCC(N)=NS(N)(=O)=O)cs1 |  | inactive
12 | CNCCC(Oc1ccc(C(F)(F)F)cc1)c1ccccc1 (stereo unspecified) | 6.04 µM (active) | 
13 | COc1ccccc1Oc1c(NS(=O)(=O)c2ccc(C(C)(C)C)cc2)nc(-c2ncccn2)nc1OCCO |  | inactive
14 | CN(C)CCC(c1ccc(Cl)cc1)c1ccccn1 (stereo unspecified) | 27.7 µM (active) | 
15 | CC1(C)S[C@@H]2[C@H](NC(=O)[C@H](N)c3ccccc3)C(=O)N2[C@H]1C(=O)O | 0.0846 µM (active) | 
16 | CN(C)C(=O)C(CCN1CCC(O)(c2ccc(Cl)cc2)CC1)(c1ccccc1)c1ccccc1 | 2.29 µM (active) | 
